By inhibition is commonly meant the relative decrease from the control value, in per cent.

SMILES strings stand for the structures. Where “and” joins values, the source holds several entries; their conditions need not be identical. Equal values may be shown once. In all, about 190,000 compounds went through this assay and about 1,300 (0.68%) were called active. Rule as the data show it: active = inhibition above about 50%; inactive = the rest. The list comes from a sample in which actives are over-represented; it also holds similar structures and randomly drawn compounds.

The assay deals with Mannose-6-phosphate isomerase (Homo sapiens) (UniProt P34949). The assay is described as follows: human PMI inhibitors, high substrate, primary screen, biochemical, fluorescence intensity, high mannose 6-phosphate (AID 1220). Particulars: recombinant PMI enzyme, coupled fluorescence intensity; at 20 µM; active compounds read high.
Sequence of Mannose-6-phosphate isomerase (Homo sapiens) (P34949 whole entry, looked up): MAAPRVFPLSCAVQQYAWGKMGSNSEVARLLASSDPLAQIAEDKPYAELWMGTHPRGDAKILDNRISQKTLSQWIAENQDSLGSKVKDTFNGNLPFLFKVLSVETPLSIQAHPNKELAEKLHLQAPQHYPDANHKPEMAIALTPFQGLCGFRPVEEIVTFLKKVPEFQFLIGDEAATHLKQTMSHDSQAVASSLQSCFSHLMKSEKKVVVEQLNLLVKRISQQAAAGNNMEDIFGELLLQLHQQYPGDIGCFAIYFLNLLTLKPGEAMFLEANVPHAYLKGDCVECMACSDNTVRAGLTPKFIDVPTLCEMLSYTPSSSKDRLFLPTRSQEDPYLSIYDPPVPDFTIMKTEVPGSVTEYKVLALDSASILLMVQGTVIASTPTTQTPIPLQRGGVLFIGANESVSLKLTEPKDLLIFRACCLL
`O=C(c1ccco1)N1CCN(C(c2ccc(F)cc2)c2nnnn2Cc2cccs2)CC1` (stereo not drawn): the inhibition is -6% (inactive).
The value for `Cc1ccc2cccc(OCC(=O)c3cc(C)n(Cc4ccco4)c3C)c2n1` was 20.9% (inactive).
With `CN(C)C(=O)c1ccc2c(c1)n(C)c(=O)n2C`, the inhibition was -6.4% (inactive).
Turning to `Cc1c(OCC(F)(F)F)ccnc1CS(=O)c1nc2ccccc2[nH]1` (stereo not drawn), the inhibition is 4.7% (inactive) and 13.1% (inactive).
The figure for `COc1cc2c(cc1OC)-c1cc3ccc4c(c3c[n+]1CC2)OCO4` is 53.6% (active); for `CNC(=O)CSc1nc(N)c2c3c(sc2n1)CCC3` it is 7.8% (inactive).
As for `c1ccc2c(c1)CCN(C1=Nc3cccc4cccc1c34)C2`, the inhibition is 60.2% (active).
For `CCOc1cc(N2CCOCC2)c(OCC)cc1NC(=O)CN1CCCC1`, the inhibition was 20.8% (inactive).
Consider `COc1ccc(S(=O)(=O)NCc2cccs2)cc1`, for which the inhibition was -18.3% (inactive).
On to `CC1(C)CC(NCCN2CCN(C3=CC(=C(C#N)C#N)CC(C)(C)C3)CC2)=CC(=C(C#N)C#N)C1`, for which the inhibition is 12.4% (inactive).
The figure for `CCOC(=O)C1=C(O)C(=O)N(c2ccc(S(N)(=O)=O)cc2)C1c1ccc(OC)cc1` (stereo not drawn) is 4.3% (inactive); for `COc1ccc(N)c2c1OCCC2=O` it is 59.8% (active); for `C=CC[n+]1c(/C=C2\C=Cc3cc(C)ccc3N2CC)ccc2ccccc21` it is 9% (inactive).
Regarding `CCn1c(SCC(=O)Nc2cc(OC)c(OC)c(OC)c2)nnc1-c1cccs1`, the inhibition is 0.1% (inactive).
Consider `O=S1(=O)NC(=NCCc2ccccn2)c2ccccc21`, for which the inhibition is -6.8% (inactive).
Take `Cc1cccc[n+]1C1C(c2ccccc2)C(C#N)=C(C(=C=[N-])C#N)NC1(O)C1CC1` (stereo not drawn): the inhibition is 50.8% (active).
Turning to `COC(=O)c1ccc(Sc2ccc(C)cc2)c(N)c1`, the inhibition was 9.7% (inactive).
Regarding `Cc1sc2ncnc(SCC(=O)N3CCN(C(=O)c4ccco4)CC3)c2c1C`, the inhibition was 6.2% (inactive).
As for `Cc1cccc[n+]1C1C(c2ccc([N+](=O)[O-])cc2)C(C#N)=C(C(=C=[N-])C#N)NC1(O)C1CC1` (stereo not drawn), the inhibition is 15.2% (inactive).
The value for `COc1cccc(C2NC(=O)c3ccccc3O2)c1OCc1ccccc1F` (stereo not drawn) was 19% (inactive).
Regarding `Cc1cc2c(C)cc(=O)oc2c2c1NCCC2`, the inhibition is 12.6% (inactive).
For `COc1ccc(-n2cc(CNCC3CCOCC3)c(-c3cccc(F)c3)n2)cc1`, the inhibition is 4.6% (inactive).
Consider `O=C(Nc1c(F)cc(F)cc1Br)c1cc2nc(C(F)F)cc(C(F)F)n2n1`, for which the inhibition was 18.1% (inactive).
The value for `COC(=O)C1=C(C)N(c2ccc(OC)c(OC)c2)C(=O)C1` was -12.5% (inactive); that for `Cc1ccc2nc(SC(C(=O)c3ccccc3)c3ccccc3)nc(C)c2c1` (stereo not drawn) was 1.4% (inactive).
For the compound `Cc1ccc(N=Cc2ccc(O)cc2O)cc1F`, the inhibition was 9.7% (inactive).
On to `Cc1ccc(OCCOCCn2cnc3ccccc3c2=O)c([N+](=O)[O-])c1`, for which the inhibition is 52.1% (active).
Turning to `O=C(COc1cccc2cccnc12)Nc1ccccc1`, the inhibition is 5.4% (inactive).
The value for `Cc1c(Br)c(=O)oc2c(Br)c(O)c(O)cc12` was -33.8% (inactive).
Take `Cc1cc(C(=O)Nc2ccccc2C#N)n(-c2ccccc2)n1`: the inhibition is 1.2% (inactive).
The figure for `COc1ccc(CC(=O)NCc2n[nH]c(=S)n2-c2ccccc2)cc1` is -0.6% (inactive); for `CN(C)CCCN(C(=O)COc1ccccc1)c1nc2c(F)cccc2s1` it is -2.9% (inactive); for `CCC(=O)OCCNc1cc(Sc2nccn2C)c2nonc2c1[N+](=O)[O-]` it is 50.8% (active).
`CCN1CCC(NC(=O)Nc2ccc(F)cc2F)CC1`: the inhibition is -11.5% (inactive).
The value for `CCNc1nc(NCC)n2c(SCC(=O)c3ccc(C(C)C)cc3)nnc2n1` was -21% (inactive).
Take `COc1ccc(/C=C(\C#N)C(=O)c2c(C)[nH]c3ccccc23)cc1OC`: the inhibition is 8.5% (inactive).
As for `NC(=O)C1=C[C@@H](c2ccc(C(F)(F)F)cc2)C[C@@H](OCCCCO)O1`, the inhibition was 57.4% (active).
`CC(C)(C)NCCCCOc1ccc(F)cc1`: the inhibition is 4.1% (inactive).
As to `Cc1ccc(C(C)C)c(OCC(=O)N2CCOCC2)c1`, the inhibition is 4.1% (inactive).
With `CCn1c(SCC(=O)N2CCN(S(=O)(=O)c3ccccc3)CC2)nnc1-c1cccs1`, the inhibition is -3.1% (inactive).
On to `CC1(C)Cc2ccccc2C(/C(=N/O)C(N)=O)=N1`, for which the inhibition is 5.1% (inactive).
For `CCN(CC)CCCNC(=O)c1cn(CC)c2ccc(S(=O)(=O)N3CCc4ccccc4C3)cc2c1=O`, the inhibition is 0% (inactive).
Take `COc1ccc(CCn2c(N)c(C(=O)NCc3ccco3)c3nc4ccccc4nc32)cc1`: the inhibition is 48.2% (inactive).
The figure for `O=c1[nH]c2ccc(Cl)cc2c(O)c1Cc1ccccc1` is 3.4% (inactive).
In the case of `O=C(NCC1CCCO1)c1coc2nc3ccccc3nc12` (stereo not drawn), the inhibition is -9.5% (inactive).
With `Cc1ccccc1-n1c(-c2ccncc2)n[nH]c1=S`, the inhibition was -11.7% (inactive).
On to `COc1ccccc1NC(=O)NS(=O)(=O)c1ccc(C)cc1`, for which the inhibition was 1.2% (inactive).
The figure for `CCC(=O)c1ccc(N2CCN(C(=O)c3ccc(Br)cc3)CC2)c(F)c1` is 9.1% (inactive); for `COC(=O)c1c(NC(=O)CN2C(=O)c3ccccc3C2=O)sc(Cc2ccc3c(c2)OCO3)c1C` it is 1.6% (inactive); for `COCCN1C(=O)/C(=C/c2ccc(OCc3ccc(C(=O)O)cc3)c(OC)c2)SC1=Nc1ccccc1` it is 5.1% (inactive).
Consider `C=CCOc1c(Br)cc(CNc2ccc(NC(=O)C(C)C)c(OC)c2)cc1OCC`, for which the inhibition was 57.7% (active).
The value for `O=C(NC1CCCCC1)C(c1cc2c(cc1[N+](=O)[O-])OCO2)N1CCCCC1` (stereo not drawn) was 46.3% (inactive); that for `COCCNS(=O)(=O)c1cc(OC)ccc1OC` was 8.6% (inactive); that for `COC(=O)c1ccc2c(=O)n(CC3CCCO3)c(SCC(=O)NCCc3ccc(S(N)(=O)=O)cc3)nc2c1` (stereo not drawn) was -2.9% (inactive).
With `N#CC1=C2SCN(Cc3ccccc3)CN2C(=O)CC1c1ccc2c(c1)OCO2` (stereo not drawn), the inhibition was 47.4% (inactive).
Turning to `CN(C)N1C(N)=C(C#N)C(c2ccsc2)C2=C1CCCC2=O` (stereo not drawn), the inhibition is 61% (active).
The value for `Cc1cc(NN)nc(NS(=O)(=O)c2ccccc2)n1` was 5% (inactive); that for `COc1ccc(C(=O)Cn2c(Br)nc3c2c(=O)n(C)c(=O)n3C)cc1` was -3% (inactive).
`O=C(/C(=N/N=C/c1ccc(O)c(O)c1O)c1ccccc1)c1ccccc1`: the inhibition is 30.5% (inactive).
With `CCN(CC)c1ccc(/C=N/NC(=S)NCc2ccccc2)c(O)c1`, the inhibition is 1.2% (inactive).
For the compound `Cc1nc(NCC2CCCO2)c2nnn(Cc3ccccc3)c2n1` (stereo not drawn), the inhibition was -3% (inactive).
For `O=C(C1CCN(S(=O)(=O)N2CCC3(CC2)OCCO3)CC1)N1CCCCC1`, the inhibition is 11% (inactive).
Take `Cc1cc(F)ccc1NCc1ccccc1[N+](=O)[O-]`: the inhibition is 70% (active).
